{
  "source": "PubChem BioAssay (NCI)",
  "note": "Compounds without any hit were thinned out: in the full panel of roughly 83,000, 20% have a hit.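 Cell lines were cultured in 96-well plates, exposed to a single compound concentration, and assessed for percent growth 48 hours later.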 Unmarked numbers belong to inactive results. Activity calls are given as the source filed them. Rule for the calls: active = growth percent below 10; inactive = the rest.",
  "data": [
    {"tested_on": "HL-60(TB) leukemia", "test": "NCI-60 one-dose screen, 48 h (100 = growth as untreated, 0 = no growth, -100 = all killed)", "settings": "10 µM unless noted", "values": [
      {"smiles": "Nc1ccc(F)cc1F", "growth": "97.9%"},
      {"smiles": "CCOC(=O)N1CCC(N=C2CSc3nnc(-c4cc(C(F)(F)F)cc(C(F)(F)F)c4)n3N2)CC1", "growth": "-40.7% (active)"},
      {"smiles": "O=C(Cc1ccc(/C=C/C(=O)c2ncc[nH]2)cc1)Nc1ccc(Cl)cc1", "growth": "-14.5% (active)"},
      {"smiles": "COc1ccc(/C=C/C(=O)/C=C/c2cc3ccccc3[nH]c2=O)cc1", "growth": "62.9%"},
      {"smiles": "CNC(=O)c1cc(Oc2ccc3nc(NC(=O)c4ccc5ncccc5c4)sc3c2)ccn1", "growth": "87.8%"},
      {"smiles": "N#Cc1cnc2ccc(NCc3cnc[nH]3)cc2c1Nc1ccc(F)c(Cl)c1", "growth": "79.4%"},
      {"smiles": "NCCCCCNc1noc(Cc2c[nH]c3cc(Br)ccc23)n1", "growth": "-48.8% (active)"},
      {"smiles": "CNCCNc1nc2ccccc2c2c(=O)c3cc(F)ccc3sc12", "growth": "-33.1% (active)"},
      {"smiles": "COc1ccc(-c2nc3ccccn3c2-c2nc3ccc(Cl)cc3[nH]2)cc1", "growth": "74.8%"},
      {"smiles": "COc1ccc(-c2nc3sccn3c2-c2cc(-c3cc(OC)c(OC)c(OC)c3)on2)cc1", "growth": "23.5%"},
      {"smiles": "Cn1c(=O)c(S(=O)(=O)c2ccccc2)cc2ccc3c(cnn3-c3ccc(Cl)cc3)c21", "growth": "90.2%"},
      {"smiles": "Nc1cc(Br)cc2c1[nH]c(=O)c1ccccc12", "growth": "91.6%"},
      {"smiles": "CC1=CC2OC34COC3CC(OC(=O)C(F)(F)F)C4(C)C2(C)CC1", "note": "(stereo not given)", "growth": "114%"},
      {"smiles": "CN(C)c1ccc(C2C(C#N)=C(/N=C/c3ccccc3)Oc3c2ccc2ccccc32)cc1", "note": "(stereo not given)", "growth": "29.5%"},
      {"smiles": "CCCCC(C#N)C(N)=O", "note": "(stereo not given)", "growth": "93.8%"},
      {"smiles": "Cc1ccc(-c2cc3nc(-c4ccccc4)nc(C(Cl)Cl)n3n2)cc1", "growth": "12.6%"},
      {"smiles": "O=c1[nH]c2cc(O)ccc2n2cc3c(F)cccc3c12", "growth": "25.5%"},
      {"smiles": "CC(=O)Nc1ccc(C(=O)c2ccc(S(=O)(=O)Nc3ccccc3)cc2)cc1", "growth": "102%"},
      {"smiles": "C=C(C)[C@@H]1CC[C@]2(C(=O)N3CCN(C)CC3)CC[C@]3(C)[C@H](CC[C@@H]4[C@@]5(C)CC[C@H](OC(=O)c6ccccc6C(=O)O)C(C)(C)[C@@H]5CC[C@]43C)[C@@H]12", "growth": "106%"},
      {"smiles": "C=CN(C(=O)N1CCN(c2cc3c(cc2F)c(=O)c(C(=O)O)cn3C2CC2)CC1)c1nc(-c2ccccc2)cs1", "growth": "58.1%"},
      {"smiles": "C[C@@H](C(=O)O)c1ccc2c3cc(Cl)ccc3n(Cc3cc(=O)oc4ccc(Cl)cc34)c2c1", "growth": "89.9%"},
      {"smiles": "O=C(NCCCNC(=O)OCc1ccc2cccc(O)c2n1)OCc1ccc2cccc(O)c2n1", "growth": "45.5%"},
      {"smiles": "O=C(N=c1n(-c2ccccc2)nc2n1CCN2C1=NCCN1)c1ccc(Cl)cc1", "growth": "95.8%"},
      {"smiles": "COc1cc(C2CC(c3ccc4c(c3)OCO4)=NN2C=O)cc(OC)c1OC", "note": "(stereo not given)", "growth": "0.568% (active)"},
      {"smiles": "Cn1cc(NC(=O)Nc2cc(C(=O)O)n(C)c2)cc1C(=O)O", "growth": "90.1%"},
      {"smiles": "C1=C\\COCc2cc(ccc2OCCN2CCCC2)Nc2nccc(n2)-c2cccc(c2)COC/1", "growth": "-34.6% (active)"},
      {"smiles": "O=C(CCN1CCCC1)Nc1ccc2c(NCc3ccccc3)c3ccccc3nc2c1", "growth": "-40.8% (active)"},
      {"smiles": "O=C1/C(=C/c2ccccc2O)N=C2SCCCN12", "growth": "108%"},
      {"smiles": "O=C1OCc2cccc3cccc1c23", "growth": "84.9%"},
      {"smiles": "CC(C)=C(NC(=O)c1ccccc1)C(=O)O", "growth": "110%"},
      {"smiles": "C/C(=C(/c1ccccc1)c1ccc(N2C(=O)c3cccc4c(NCc5ccccc5)ccc(c34)C2=O)cc1)c1ccccc1", "growth": "103%"},
      {"smiles": "O=C1CC(c2cccc(F)c2)c2c(n[nH]c2-c2ccc(Cl)cc2)N1", "note": "(stereo not given)", "growth": "97.3%"},
      {"smiles": "Cc1cc2nc3cc(C)c(N)cc3[n+](-c3ccccc3)c2cc1N", "growth": "63.3%"},
      {"smiles": "O=[N+]([O-])c1ccc(Oc2nc(Nc3ccc(O[C@H]4CO[C@H]5[C@@H]4OC[C@@H]5O)c(Cl)c3)ncc2F)c(Cl)c1", "growth": "25.6%"},
      {"smiles": "COc1ccc(C2CC(c3ccc(OC)c(OC)c3)=NN2C(=O)c2cc(OC)c(OC)c(OC)c2)cc1", "note": "(stereo not given)", "growth": "5.49% (active)"},
      {"smiles": "CC(c1ccc(-n2cccn2)cc1)c1cnc(N2CCc3ccc(C(N)=O)cc3C2)s1", "note": "(stereo not given)", "growth": "48.9%"},
      {"smiles": "CNC(=O)c1cc(-n2ccc3cc(NC(=O)c4ccc(N5CCOCC5)c(C(F)(F)F)c4)ccc32)ccn1", "growth": "66.3%"},
      {"smiles": "NC(CSC(c1ccccc1)(c1ccccc1)c1ccccc1)C(=O)O", "note": "(stereo not given)", "growth": "-0.908% (active)"},
      {"smiles": "C=C(C[n+]1ccccc1)[C@@H]1CC[C@]2(C(=O)OC)CC[C@]3(C)[C@H](CC[C@@H]4[C@@]5(C)CCC(=O)C(C)(C)[C@@H]5CC[C@]43C)[C@@H]12", "growth": "58%"},
      {"smiles": "CCN(CC)CCN1CC(=O)Nc2cc(Cl)ccc21", "growth": "98.9%"}
    ]}
  ]
}
